Source: PubChem
ALDH1A1 block – qHTS Assay for Inhibitors of Aldehyde Dehydrogenase 1 (ALDH1A1); Aldehyde dehydrogenase 1A1 (Homo sapiens), P00352; hit rate 7.3% among 220,000; Purified ALDH1A1, NADH fluorescence, propionaldehyde substrate; Potency, µM (titrated, usually from 75.3 µM), inactives show at the highest dose activity, negative = inhibition, actives largely listed as inhibitors; active = well fitted inhibition curve with a large enough effect, not every such curve was filed as active; inconclusive = small, poorly fitted or top-dose-only effect, or another doubt; inactive = no such curve, though single readings can be large or run the other way;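 note: plate controls were no enzyme wells and a reference inhibitor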
Tau fibril ThT – qHTS for Inhibitors of Tau Fibril Formation, Thioflavin T Binding; Microtubule-associated protein tau (Homo sapiens), P10636; recombinant tau K18 P301L, heparin-induced fibrillization, ThT fluorescence; Potency, µM (series often up to 57.4 µM), for inactives: at the top dose activity, negative = inhibition, hits mostly inhibitors; hit rate 2.1% among 270,000; note: nearly all actives have a fitted effect of over 55% in size
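Fibril formation assay: tau K18 P301L at 15 uM with trace Alexa 594 label, heparin inducer 20 uM, pH 7 sodium acetate buffer, 37 C for 6 hr; endpoint ThT signal.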
HPGD block – qHTS Assay for Inhibitors of HPGD (15-Hydroxyprostaglandin Dehydrogenase); purified HPGD, NADH fluorescence kinetic, PGE2 substrate; Potency, µM, for inactives: top-dose activity change, negative = inhibition, hits mostly inhibitors; hit rate 4.3% among 150,000; active = well fitted inhibition curve with a large enough effect, not every such curve was filed as active; inconclusive = small, poorly fitted or top-dose-only effect, or another doubt; inactive = no such curve, though single readings can be large or run the other way
Target sequence (P15428 whole entry, looked up): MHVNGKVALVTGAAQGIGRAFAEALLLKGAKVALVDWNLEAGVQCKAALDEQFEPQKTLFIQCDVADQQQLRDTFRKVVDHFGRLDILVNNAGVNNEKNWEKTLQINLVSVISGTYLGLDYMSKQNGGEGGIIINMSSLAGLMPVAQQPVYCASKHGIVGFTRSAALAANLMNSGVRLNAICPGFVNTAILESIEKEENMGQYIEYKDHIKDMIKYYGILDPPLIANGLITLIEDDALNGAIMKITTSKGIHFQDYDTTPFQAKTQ
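NADH formation kinetics: reaction with 30 uM PGE2 and 1 mM NAD+ (final), 20 nM enzyme, Tris-HCl pH 8 with Tween 20, after 15 min compound preincubation at room temperature. Fluorescence change, last versus first of five reads.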
NPSR antag – qHTS Assay for Antagonists of the Neuropeptide S Receptor: cAMP Signal Transduction; Potency, µM (doses to about 38.3 µM), inactives show top-dose activity change, negative = inhibition, actives largely listed as inhibitors; hit rate 1% among 220,000; AID 1461, 2008; CHO-NPSR cells, cAMP TR-FRET, antagonist mode; Q6W5P4; note: nearly all actives have a fitted effect of over 50% in size
Target sequence (Q6W5P4 whole entry, looked up): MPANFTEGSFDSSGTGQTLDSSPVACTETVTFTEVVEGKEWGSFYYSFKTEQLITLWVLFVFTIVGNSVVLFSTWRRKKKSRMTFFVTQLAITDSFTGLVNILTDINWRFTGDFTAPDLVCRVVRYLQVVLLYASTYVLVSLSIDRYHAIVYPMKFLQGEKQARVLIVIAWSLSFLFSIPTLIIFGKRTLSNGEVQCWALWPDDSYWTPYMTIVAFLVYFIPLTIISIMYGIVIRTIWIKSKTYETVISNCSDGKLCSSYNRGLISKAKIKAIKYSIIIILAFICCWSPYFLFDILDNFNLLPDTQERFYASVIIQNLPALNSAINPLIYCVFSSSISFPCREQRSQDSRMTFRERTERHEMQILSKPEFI
Tau fluor cs – Counterscreen qHTS for Inhibitors of Tau Fibril Formation, Fluorescence Polarization. tau K18 P301L Alexa594 fluorescence, heparin fibrillization. Potency, µM (doses to about 57.7 µM), for inactives: at the top dose activity change, negative = decrease. hit rate 0.93% among 280,000; note: nearly all actives have a fitted effect of over 55% in size
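Human tau K18 P301L (15 uM unlabeled, 0.24 uM Alexa 594-labeled) in 100 mM sodium acetate pH 7 with 20 uM heparin, 6 hr at 37 C. ThT 30 uM added, 1 hr ambient; Alexa 594 FP and total fluorescence read at 555/632 nm.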
Tau fibril FP – qHTS for Inhibitors of Tau Fibril Formation, Fluorescence Polarization | Microtubule-associated protein tau (Homo sapiens), P10636 | K18 P301L tau heparin fibrillization, Alexa594 FP, 6 h | Potency, µM (series often up to 57.7 µM), for the others: at the top dose activity, negative = inhibition, most hits filed as inhibitors | hit rate 0.39% among 280,000; note: nearly all actives have a fitted effect of over 55% in size
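FP of Alexa 594-tau after heparin (20 uM) induction. Substrate: human K18 P301L, 15 uM unlabeled, 0.24 uM labeled. Buffer 100 mM sodium acetate pH 7. 6 hr, 37 C.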
An asterisk follows results filed as active; ? = inconclusive; nt = no result given; [ ] = remark or other dose. Most compounds without a hit are left out; they make up all but 9.5% or so of the library. Unless noted, calls come from the whole dose curve; as a rule, active = well fitted curve in the direction sought with a large enough effect; inconclusive = small, poorly fitted or top-dose-only effect, or another doubt; inactive = no such curve, though single readings can be large; an effect the other way counts as inactive or inconclusive. Unless noted, % is set by controls: 0 for no effect and ±100 for the full control effect; potency is the fitted concentration of half-maximal effect.

SMILES	ALDH1A1 block	Tau fibril ThT	HPGD block	NPSR antag	Tau fluor cs	Tau fibril FP
COc1ccc(-c2noc(-c3ccc(NCCc4ccccc4)c([N+](=O)[O-])c3)n2)cc1OC	nt	?	nt	nt	-19%	-4%
Cc1cc(C)c(S(=O)(=O)NCC(c2ccco2)N2CCN(c3ccccc3)CC2)c(C)c1 (stereo not given)	nt	?	nt	nt	-28%	8%
CCOC(=O)c1c(-c2ccc(C)cc2)csc1NC(=O)C1CCCO1 (stereo not given)	?	-14%	-16%	-18%	-13%	-5%
COc1ccc(OC)c(/C=c2\sc3nc(-c4cccs4)nn3c2=O)c1	7%	?	-22%	-12%[46.1 µM]	-20%	?
Nc1cc2nn(-c3ccccc3)nc2cc1Cl	?	3.5µM*	nt	5%	?	?
CCN(CC)S(=O)(=O)c1ccc(OC)c(NC(=S)Nc2cccc(C)c2C)c1	25µM*	6%	1%	6%	-4%	-9%
Cc1noc(C)c1C(=O)N1CCC2(CCN(Cc3cc(C(F)(F)F)cc(C(F)(F)F)c3)CC2)CC1	6%	nt	-9%	nt	nt	nt
Cc1cc(=O)n2[nH]c(CCC(=O)O)nc2n1	nt	0%	nt	-18%	-2%	5%
CCOC(=O)c1c(C)[nH]c(C2=NNC(=Nc3ccc(OCC)cc3)SC2)c1C	?	14µM*	-17%	-26%	?	?
COc1ccc(Nc2nc(-c3ccccc3)nc3ccccc23)cc1S(=O)(=O)N1CCOCC1	nt	nt	nt	-54%	13µM*[quencher]	25µM*
Cc1ccc(-c2csc3nc(CN(C)Cc4ccccc4)[nH]c(=O)c23)cc1	?	?	nt	-36%	-15%	-12%
C=CCc1cccc(C2NC(C(=O)O)CCC2C)c1 (stereo not given)	5%[13.5 µM]	-7%[11.5 µM]	nt	nt	-6%[11.6 µM]	-11%[11.6 µM]
CN(C(=O)CSc1nnc2ccccn12)C1CCS(=O)(=O)C1 (stereo not given)	-15%	-4%	-16%	0%[46.1 µM]	-5%	6%
O=C(NCc1ccco1)Nc1ccc(Br)cc1	3%	-3%	-8%	-9%[46.1 µM]	-5%	0%
O=C1CC(Sc2nnc(-c3ccccc3)o2)C(=O)N1c1ccccc1 (stereo not given)	1.8µM*	-9%	22µM*	-3%[46.1 µM]	11%	0%
COC(=O)N/N=C/c1cn(CCCOc2ccccc2)c2ccccc12	-13%	-6%	?	13%	-5%	2%
C[C@@]12C[C@H](O)C3[C@H](CCC4=CC(=O)CC[C@]43C)[C@H]1CC[C@@H]2c1csc(-c2ccccc2)n1 (stereo not given in full)	3%[13.5 µM]	nt	-15%	nt	nt	nt
COCCCN1C(=O)/C(=C/c2ccc(CNS(=O)(=O)c3ccccc3)o2)C(C(=O)OC)=C1C	35µM*	14µM*	nt	-17%	-19%	?
COc1ccc(C(=O)N2CCc3cc(OC)c(OC)cc3C2)cc1OC	-4%	-10%	-11%	-19%[46.1 µM]	-5%	2%
COC(=O)C1=C(C)NC(=S)NC1c1ccc(-c2ccccc2C(=O)OC)o1 (stereo not given)	16µM*	-9%	nt	-13%	4%	5%
COc1cc(C(N)=O)cc(Cl)c1OC	1%	1%	nt	-20%	1%	-4%
CCOc1cc(/C=C2/C(=N)N3OC(C)=CC3=NC2=O)ccc1OCCOc1ccccc1	?	?	?	10µM*	-13%	-6%
CCOC(=O)c1c(C)c(C(=O)Nc2ccccc2)c(C)n1CC	0%	-8%	-1%	-14%[46.1 µM]	-6%	8%
O=C(CSc1nc(-c2ccc(F)cc2)cs1)N1CCN(C(=O)c2ccco2)CC1	14µM*	-18%	?	-17%[46.1 µM]	-8%	-11%
CC(=O)C1=C(C)NC(SCC(N)=O)=C(C#N)C1CC(C)C (stereo not given)	32%	0%	nt	9%	-4%	-4%
SMILES	ALDH1A1 block	Tau fibril ThT	HPGD block	NPSR antag	Tau fluor cs	Tau fibril FP
COc1ccc2cc3c(N)c(C(=O)NCc4ccco4)sc3nc2c1	?	2.8µM*	?	-5%[46.1 µM]	?	10%
CCCCC(=O)Nc1ccc(NC(=O)c2ccccc2[N+](=O)[O-])cc1OC	8%	6%	-7%	5%	0%	2%
C/C(=N\NC(=O)CCc1c[nH]c2ccccc12)c1ccc([N+](=O)[O-])cc1	1%	10µM*	-9%	-2%	?	15%
COC(=O)c1ccc(C(=O)OC)c(NC(=S)N2CCN(C)CC2)c1	?	-4%	nt	5%	-1%	-8%
O=C(Nc1cccc(Cl)c1)Nc1ccc2c(c1)OCO2	-5%	?	-10%	-6%[46.1 µM]	14µM*[quencher]	16%
C=C(C)C1CC=C(C)C(OC(C)=O)C1 (stereo not given)	-3%	nt	-2%	nt	nt	nt
Cc1cc(OCC(=O)Nc2cnn(CCCC(=O)O)c2)ccc1Cl	nt	-14%	nt	nt	-13%	-1%
Fc1ccccc1CSc1ncnc2sc3c(c12)CCCC3	?	-1%	-17%	-10%	-3%	-5%
Cc1nc2nc(SCC(=O)NC3CCC(C)CC3)nn2c(C)c1Cc1ccccc1 (stereo not given)	nt	-3%	nt	nt	7%	11%
CC(=O)C1=C(C)NC(SCC(=O)c2ccc(F)cc2)=C(C#N)C1c1ccco1 (stereo not given)	13µM*	16µM*	25µM*	-17%[46.1 µM]	?	-5%
O=C(CCCN1CCOCC1)c1ccc2c(c1)OCCO2	?	-9%	-15%	-28%[46.1 µM]	-14%	-9%
COc1ccc(/C=N/NS(=O)(=O)c2ccc(C)cc2)cc1OC(=O)c1ccc(C)cc1	?	2%	-23%	-26%[46.1 µM]	?	?
CC1CCCN(c2ccc(C(=O)Nc3nnc(C4CC4)s3)cc2[N+](=O)[O-])C1 (stereo not given)	2.8µM*	4µM*	-2%	-23%	-25%	?
COCCOC(=O)C1=C(C)NC(=O)NC1c1ccc(-c2cc(Cl)ccc2Cl)o1 (stereo not given)	3.2µM*	-17%	nt	38%	-15%	-2%
O=C(CSc1nc2ccc(Cl)cc2[nH]1)N1CCN(C(=O)c2ccco2)CC1	22µM*	-8%	-2%	3%[46.1 µM]	-8%	3%
C/C(N)=C(/C#N)C(=O)CSc1nc2scc(-c3ccc(F)cc3)c2c(=O)n1C	16µM*	-8%	nt	-22%	-25%	-7%
O=C(Cn1c(=O)n(CCc2c[nH]c3ccccc23)c(=O)c2cccnc21)Nc1ccccc1F	-10%	-3%	-14%	-10%	?	5%
CN(c1ccccc1)S(=O)(=O)c1ccc(Cl)nc1	-3%	-1%	nt	0%	-6%	-14%
COc1cccc(-n2nnc3c(=O)n(Cc4ccccc4F)cnc32)c1	?	-6%	5.6µM*	-16%[46.1 µM]	-15%	-10%
Cc1ccc(N(C)S(=O)(=O)c2ccc3[nH]c4c(c3c2)CCCC4)cc1	nt	-5%	nt	nt	14µM*[quencher]	5%
